# Bioassay records as filed in PubChem BioAssay.
# DAX1 inh-1: DAX1 (NR0B1) inhibition, primary screen; HEK293T StAR-luciferase reporter, SF-1/DAX-1 repression relief; inhibition, % at 6.8 µM; 370,000 compounds, 1.1% hits; AID 652010;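 active means inhibition above the mean over all tested compounds plus 3 SD, cut at about 3.6% in these data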;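 further: 0% = DAX-1 cells with DMSO and 100% = cells lacking DAX-1 with DMSO; higher inhibition means more luminescence from relief of DAX-1 repression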
# DAX1 inh-2: inhibitors of human orphan nuclear receptor DAX1 (NR0B1); HEK293 Gal4-DAX1 luciferase reporter, luminescence; inhibition, % at 6.75 µM; 340,000 compounds, 0.99% hits; AID 504766;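 active means inhibition above the mean over all tested compounds plus 3 SD, cut at about 4.2% in these data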;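 further: 0% = DAX1-transfected cells with DMSO and 100% = empty-vector control cells with DMSO; inhibition shows as a rise in luminescence from relieved DAX1 repression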
# Target sequence (P51843 207-470 limits assumed): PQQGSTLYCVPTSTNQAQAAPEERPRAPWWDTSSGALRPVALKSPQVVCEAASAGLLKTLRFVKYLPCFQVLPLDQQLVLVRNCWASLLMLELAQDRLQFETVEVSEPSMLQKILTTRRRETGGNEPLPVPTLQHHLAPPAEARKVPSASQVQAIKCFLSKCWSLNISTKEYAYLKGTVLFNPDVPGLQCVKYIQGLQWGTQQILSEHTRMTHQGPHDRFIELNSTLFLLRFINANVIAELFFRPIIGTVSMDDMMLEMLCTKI
# ssDAF12 agonist: S. stercoralis DAF-12 activation, primary screen; activation, % at 6.8 µM; 370,000 compounds, 1% hits; HEK293 ssDAF-12/GRIP1 lit1-tk-luc reporter, luminescence; % of 3 µM dafachronic acid response; AID 652126;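 active means activation above the mean over all tested compounds plus 3 SD, cut at about 0.9% in these data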;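 further: 0% = DMSO-only wells and 100% = 3 µM delta7-dafachronic acid wells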
# hgDAF-12 ag: agonists of H. glycines DAF-12 nuclear receptor; HEK293 GAL4-hgDAF12 UAS-luciferase reporter, agonist luminescence; normalized to butyrate control; activation, % at 6.8 µM; 370,000 compounds, 1.8% hits;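 active means activation above a cutoff set at the mean of all screened compounds plus 3 SD, cut at about 10% in these data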;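 further: 0% = DMSO wells and 100% = sodium butyrate wells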
# hcDAF12 agonist: activators of H. contortus DAF-12 nuclear receptor. HEK293 hcDAF-12 lit1-tk-luc reporter, luminescence; 0% DMSO, 100% Δ7-dafachronic acid. activation, % at 6.8 µM. 370,000 compounds, 1.4% hits;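 active means activation above the mean of all tested compounds plus 3 SD, cut at about 5.5% in these data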;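 further: 100% = response to 3 µM Δ7-dafachronic acid high control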
# SMARCA2 activ: increases SMARCA2 function in MMTV reporter cells; 370,000 compounds, 1% hits; MG213 cells, MMTV-luciferase reporter, dexamethasone, overnight; activation, % at 9.1 µM; in the data active means activation above about 7.8%;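 further: 0% = vehicle wells and 100% = reference activator wells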
# * = called active by the depositor; . = not tested or not shown. Hits are enriched below; roughly 4.8% of the tested compounds scored in any of these assays.
SMILES,DAX1 inh-1,DAX1 inh-2,ssDAF12 agonist,hgDAF-12 ag,hcDAF12 agonist,SMARCA2 activ
O=C(Nc1ccc2[nH]ccc2c1)c1cccs1,2,-1,0,11*,2,8
O=C(N/N=C\c1cccs1)c1ccccc1-n1cccc1,-1,0,0,1,5,1
COc1ccccc1N1CCN(S(=O)(=O)c2ccccc2)CC1,0,2,-1,3,0,2
CC1CCc2c(sc3nc(SCC(=O)NCc4ccco4)nc(N)c23)C1 (centres undefined),0,0,-1,1,0,2
CNC(=S)N/N=C/c1cn(CCOc2ccccc2OC)c2ccccc12,-1,0,-1,-3,-3,-4
CCOC(=O)C1CCN(C(=O)/C=C/c2ccccc2)CC1,0,-1,-1,12*,1,5
CC1CCCCC1NC(=O)c1cc2ccccc2o1 (centres undefined),0,0,-1,11*,2,2
CN(CCOC(=O)c1cc2ccccc2o1)C1CN(Cc2cn(Cc3ccccc3C(F)(F)F)nn2)S(=O)(=O)C1 (centres undefined),-1,.,-1,1,1,-2
Cc1cc(C)nc(N/N=C/c2ccc(Cl)cc2)n1,0,5.0*,-1,2,0,-3
CCOc1ccc(NC(=S)NCc2ccc3c(c2)OCO3)cc1,0,5.5*,0,0,0,-1
CN1CCN(C(=O)c2cc(-c3ccccc3)on2)CC1,1,0,-1,4,1,2
O=C(Cc1cccs1)NNC(=O)c1ccc(F)cc1,0,1,-2,-3,-1,-1
COCCCn1c(Cc2ccccc2)nnc1SCC(=O)N1CCCCC1,0,0,-1,-1,-3,-2
O=c1[nH]c(C2CCCN(S(=O)(=O)c3cccc(F)c3)C2)nc2c1nnn2Cc1ccccc1 (centres undefined),0,1,-1,0,-3,0
COc1ccc(Nc2nc(Nc3ccc(OC)cc3)nc(SC3=NCCS3)n2)cc1,-2,-1,-2,-2,-3,-5
CCCN1CCC2(CC1)NC(C(=O)O)Cc1c2[nH]c2ccccc12 (centres undefined),.,1,.,.,.,.
COC(=O)/C=C/C1=CN(Cc2ccccc2)CCC1=O,0,0,-1,1,-2,1
COc1ccc(/C=C2/C(=O)N(c3nc4ccccc4s3)N=C2CSc2ccc(Cl)cc2)cc1,1,0,1,4,5.6*,2
CCN(CC)c1ccc(NC(=O)c2cncc(Br)c2)cc1,2,1,-1,13*,1,4
CC(C)(C)c1ccc(/C=N/Nc2ccc(C(=O)O)cc2)cc1,-2,-4,-2,-15,-5,-7
CCc1ccc(N=C2NC(=O)/C(=C/c3ccc(OCC(=O)O)cc3)S2)cc1,0,0,-1,-1,-1,-2
CCOC(=O)N1CCC(NC(=O)CCCN2C(=O)CSc3ncccc32)CC1,0,2,-1,3,0,0
CCCNC(=O)C1(C)CCCN(Cc2ccsc2)C1 (centres undefined),0,.,-1,2,-2,-3
O=C(N/N=C\c1ccc(F)cc1)c1csnn1,2,3,-1,13*,1,6
CCOc1ccc(NC(=O)Cc2cccc3ccccc23)c([N+](=O)[O-])c1,-1,-1,6.7*,-3,-1,5
SMILES,DAX1 inh-1,DAX1 inh-2,ssDAF12 agonist,hgDAF-12 ag,hcDAF12 agonist,SMARCA2 activ
Cc1ccccc1/C=C1\CCCc2ccccc2C1=O,3,6.0*,1,10,4,4
C=CCSc1n[nH]c(-c2ccc(OCCCC)cc2)n1,2,2,0.9*,6,1,3
CC(c1ccc(F)cc1)n1cc(C(=O)NCCN(C)C)nn1 (centres undefined),0,5.5*,-1,0,-1,2
C/C(=N\NC(=O)c1cccc([N+](=O)[O-])c1)c1ccncc1,-1,-2,0,4,1,3
Cc1ccc(-c2csc3ncnc(Oc4cccc5ccc(C)nc45)c23)cc1,0,1,0,-2,-1,-5
Cc1ccc2cc(NC(=O)CC(CC(=O)O)c3ccccc3)ccc2n1 (centres undefined),0,2,-1,0,-1,-3
O=[N+]([O-])c1cccc(/C=N/n2cnnc2)c1,1,6.3*,0,-2,1,-4
COc1cccc(C(=O)N/N=c2\sc3ccccc3n2C)c1,0,0,-2,1,0,1
O=C(O)Cn1c2c(c3ccccc31)CSc1ccc(Cl)cc1-2,0,1,1,1,7.5*,-2
COc1cc(OC)cc(C(=O)N=c2sc3ccccc3n2C)c1,2,1,0,11*,2,5
Cc1cccc(C(=O)Nc2ccccc2C(=O)Nc2ccc(C(=O)O)cc2)c1,0,6.6*,-1,0,0,0
O=C(N/N=C/c1cc([N+](=O)[O-])ccc1Cl)c1cnccn1,0,5.1*,-1,1,0,-2
COc1c(C)cccc1C(=O)Nc1ccc(CN2CCOCC2)cc1,4,4,-1,7,6.0*,4
CCc1sc(C(=O)Nc2ccc3c(c2)OCCO3)cc1Br,7.1*,1,0,11*,2,7
CN(C)C1=NCCN1CC1CCCC1,0,0,1.2*,1,3,1
O=C(CC(C(=O)O)c1ccc(Cl)cc1)c1ccc(Cl)c(Cl)c1 (centres undefined),0,-2,-1,0,-1,-1
CCOc1ccc(/C=N/Nc2nc(C)cs2)c(O)c1,0,4.5*,1,1,5,0
CC1CC(C)CN(CCCNC(=O)CN2C(=O)CSc3ccc(S(=O)(=O)N4CCCCC4)cc32)C1 (centres undefined),3.6*,1,-1,1,2,-2
CN(CC(=O)Nc1ccccc1C(F)(F)F)C(=O)Cn1c(=O)oc2ccccc21,0,1,-1,-1,3,-2
Cc1cc(NC(=O)CSc2nnc(C)n2-c2ccccc2C)no1,0,4.2*,-1,1,-1,0
CC(=O)Nc1cccc(-c2nc3ccccc3c(=O)o2)c1,-1,0,-1,1,-1,-1
CCCCOC(=O)Nc1ccc2c(C)cc(=O)oc2c1,3,2,0,10,3,6
